Laboratory results published in PubChem BioAssay (Tox21).
Results filed as inconclusive are left out. The source made the active and inactive calls. Calls come from the whole dose curve; as a rule, active = well fitted curve in the direction sought with a large enough effect in the repeat runs; inconclusive = weak or mixed curves; inactive = no such curve, though single readings can be large; an effect the other way counts as inactive or inconclusive.

Legend:
[1] = target: Nuclear receptor subfamily 1 group I member 2 (Homo sapiens) (UniProt O75469); assay: CYP3A4 induction through human pregnane X receptor (PXR) by small molecules, qHTS assay (AID 1346984); note: nearly all actives have a fitted effect of over 40% in size
Procedure, shortened: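 Read-out is luminescence after One-Glo addition, following a 3 hr, 37C incubation with Luciferin-IPA CYP3A4 substrate (3uM final). Before that, compounds were on DPX-2 cells (HepG2 co-transfected with PXR element plus CYP3A4-promoter luciferase) for 24 hr at 37C.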

[2] = target: Nuclear receptor subfamily 1 group I member 2 (Homo sapiens) (UniProt O75469); assay: Human pregnane X receptor (PXR) activation by small molecules, qHTS assay (AID 1346985); note: nearly all actives have a fitted effect of over 40% in size; note: potency is the fitted concentration of half-maximal effect
Procedure, shortened: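 DPX-2 cells (HepG2 co-transfected with a PXR response element and a CYP3A4-promoter luciferase construct) were seeded at 2,000 per well, rested 5 hr at 37C, then exposed to DMSO-dissolved compounds for 24 hr. Activation was read as luciferase luminescence.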

[3] = target: Cytochrome P450 2D6 (Homo sapiens) (UniProt P10635); assay: Cytochrome P450 Family 2 Subfamily D Member 6 (CYP2D6) small molecule antagonists: luciferase reporter qHTS assay (AID 1671196); note: nearly all actives have a fitted effect of over 50% in size; note: potency is the fitted concentration of half-maximal effect; for activity change, negative = inhibition: series mostly up to about 120 µM
Procedure, shortened: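 CYP2D6 activity was followed as luminescence from its luciferin product after a 1 h NADPH-driven reaction at room temperature. Enzyme-substrate mix and compound were pre-incubated for 10 min, and the signal was read 20 min after adding detection reagent.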

[4] = target: Cytochrome P450 2C19 (Homo sapiens) (UniProt P33261); assay: Cytochrome P450 Family 2 Subfamily C Member 19 (CYP2C19) small molecule antagonists: luciferase reporter qHTS assay (AID 1671197); note: nearly all actives have a fitted effect of over 65% in size; note: potency is the fitted concentration of half-maximal effect; for activity change, negative = inhibition: series mostly up to about 120 µM
Procedure, shortened: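 P450-Glo CYP2C19 screening system; proluciferin substrate; DMSO compound stocks; 10 min RT preincubation; NADPH regeneration, 1 h at 37C; luciferin detection reagent, 20 min RT; luminescence as RLU.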

[5] = target: Cytochrome P450 2C9 (Homo sapiens) (UniProt P11712); assay: Cytochrome P450 Family 2 Subfamily C Member 9 (CYP2C9) small molecule antagonists: luciferase reporter qHTS assay (AID 1671198); note: nearly all actives have a fitted effect of over 50% in size; note: potency is the fitted concentration of half-maximal effect; for activity change, negative = inhibition: series mostly up to about 120 µM
Procedure, shortened: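 CYP2C9 activity was measured with a P450-Glo proluciferin substrate. Enzyme–substrate mix was held with compound for 10 min at room temperature, then NADPH regeneration solution was added for 1 h at 37C. Luciferin product was read as luminescence.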

[6] = target: Voltage-gated inwardly rectifying potassium channel KCNH2 (Homo sapiens) (UniProt Q12809); assay: Human Ether-a-go-go-Related Gene (hERG) channel small molecule antagonists: fluorescence cell-based qHTS assay (AID 1671200); note: nearly all actives have a fitted effect of over 50% in size; note: potency is the fitted concentration of half-maximal effect;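 for activity change, negative = inhibition: hERG-expressing U2OS cells given a thallium stimulus after FluxOR II dye loading; series mostly up to about 77 µM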
Procedure, shortened: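 In this thallium-flux screen, overnight-cultured U2OS cells bearing the channel are dye-loaded in darkness for an hour, rested 10 min at room temperature, and then monitored kinetically at 480/540 nm for two minutes post-stimulus.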

[7] = target: Cytochrome P450 1A2 (Homo sapiens) (UniProt P05177); assay: Cytochrome P450 Family 1 Subfamily A Member 2 (CYP1A2) small molecule antagonists: luciferase reporter qHTS assay (AID 1671199); note: nearly all actives have a fitted effect of over 50% in size; note: potency is the fitted concentration of half-maximal effect; for activity change, negative = inhibition: series mostly up to about 120 µM
Procedure, shortened: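 Luminescence from luciferin formed by CYP1A2 from a proluciferin substrate, read 20 min after detection reagent. Compound was pre-incubated 10 min with enzyme-substrate, and reaction started with NADPH regeneration solution for 1 h at room temperature; furafylline control.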

[8] = target: Cytochrome P450 3A4 (Homo sapiens) (UniProt P08684); assay: Cytochrome P450 Family 3 Subfamily A Member 4 (CYP3A4) small molecule antagonists: luciferase reporter qHTS assay (AID 1671201)
Procedure, shortened: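 CYP3A4 activity was followed with a P450-Glo proluciferin substrate. Test compounds in DMSO were preincubated 10 min; NADPH regeneration then ran 1 h, and light output was read 20 min after detection reagent.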
% is set by controls: 0 for no effect and ±100 for the full control effect.

Chain of Cytochrome P450 3A4 (Homo sapiens) (P08684 whole entry, looked up): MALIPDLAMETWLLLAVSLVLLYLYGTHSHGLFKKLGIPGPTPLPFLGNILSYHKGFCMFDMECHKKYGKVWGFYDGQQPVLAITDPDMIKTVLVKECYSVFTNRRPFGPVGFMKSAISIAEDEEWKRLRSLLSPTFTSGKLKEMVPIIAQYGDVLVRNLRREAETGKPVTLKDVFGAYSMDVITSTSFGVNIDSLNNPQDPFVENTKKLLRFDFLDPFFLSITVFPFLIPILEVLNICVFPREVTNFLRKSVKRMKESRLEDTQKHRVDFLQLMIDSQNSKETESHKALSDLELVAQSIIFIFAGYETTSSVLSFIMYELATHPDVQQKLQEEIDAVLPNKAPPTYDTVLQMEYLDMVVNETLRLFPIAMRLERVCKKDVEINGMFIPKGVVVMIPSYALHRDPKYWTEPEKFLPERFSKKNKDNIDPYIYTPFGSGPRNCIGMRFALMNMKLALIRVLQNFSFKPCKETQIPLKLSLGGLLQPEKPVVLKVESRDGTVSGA
Chain of Cytochrome P450 2C19 (Homo sapiens) (P33261 whole entry, looked up): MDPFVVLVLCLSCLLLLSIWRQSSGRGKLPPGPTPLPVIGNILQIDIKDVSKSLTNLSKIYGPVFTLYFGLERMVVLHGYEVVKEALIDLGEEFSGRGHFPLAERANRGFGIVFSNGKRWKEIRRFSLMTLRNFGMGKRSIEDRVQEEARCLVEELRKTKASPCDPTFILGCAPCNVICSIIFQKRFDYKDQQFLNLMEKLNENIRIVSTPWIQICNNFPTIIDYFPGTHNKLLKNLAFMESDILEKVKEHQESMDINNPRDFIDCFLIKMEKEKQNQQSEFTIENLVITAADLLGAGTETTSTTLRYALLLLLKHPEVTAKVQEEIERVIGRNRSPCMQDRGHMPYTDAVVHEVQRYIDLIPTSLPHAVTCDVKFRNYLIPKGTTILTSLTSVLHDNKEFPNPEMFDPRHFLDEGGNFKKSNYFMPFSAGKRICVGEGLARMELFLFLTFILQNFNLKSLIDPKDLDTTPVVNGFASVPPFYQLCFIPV
Chain of Voltage-gated inwardly rectifying potassium channel KCNH2 (Homo sapiens) (Q12809 whole entry, looked up): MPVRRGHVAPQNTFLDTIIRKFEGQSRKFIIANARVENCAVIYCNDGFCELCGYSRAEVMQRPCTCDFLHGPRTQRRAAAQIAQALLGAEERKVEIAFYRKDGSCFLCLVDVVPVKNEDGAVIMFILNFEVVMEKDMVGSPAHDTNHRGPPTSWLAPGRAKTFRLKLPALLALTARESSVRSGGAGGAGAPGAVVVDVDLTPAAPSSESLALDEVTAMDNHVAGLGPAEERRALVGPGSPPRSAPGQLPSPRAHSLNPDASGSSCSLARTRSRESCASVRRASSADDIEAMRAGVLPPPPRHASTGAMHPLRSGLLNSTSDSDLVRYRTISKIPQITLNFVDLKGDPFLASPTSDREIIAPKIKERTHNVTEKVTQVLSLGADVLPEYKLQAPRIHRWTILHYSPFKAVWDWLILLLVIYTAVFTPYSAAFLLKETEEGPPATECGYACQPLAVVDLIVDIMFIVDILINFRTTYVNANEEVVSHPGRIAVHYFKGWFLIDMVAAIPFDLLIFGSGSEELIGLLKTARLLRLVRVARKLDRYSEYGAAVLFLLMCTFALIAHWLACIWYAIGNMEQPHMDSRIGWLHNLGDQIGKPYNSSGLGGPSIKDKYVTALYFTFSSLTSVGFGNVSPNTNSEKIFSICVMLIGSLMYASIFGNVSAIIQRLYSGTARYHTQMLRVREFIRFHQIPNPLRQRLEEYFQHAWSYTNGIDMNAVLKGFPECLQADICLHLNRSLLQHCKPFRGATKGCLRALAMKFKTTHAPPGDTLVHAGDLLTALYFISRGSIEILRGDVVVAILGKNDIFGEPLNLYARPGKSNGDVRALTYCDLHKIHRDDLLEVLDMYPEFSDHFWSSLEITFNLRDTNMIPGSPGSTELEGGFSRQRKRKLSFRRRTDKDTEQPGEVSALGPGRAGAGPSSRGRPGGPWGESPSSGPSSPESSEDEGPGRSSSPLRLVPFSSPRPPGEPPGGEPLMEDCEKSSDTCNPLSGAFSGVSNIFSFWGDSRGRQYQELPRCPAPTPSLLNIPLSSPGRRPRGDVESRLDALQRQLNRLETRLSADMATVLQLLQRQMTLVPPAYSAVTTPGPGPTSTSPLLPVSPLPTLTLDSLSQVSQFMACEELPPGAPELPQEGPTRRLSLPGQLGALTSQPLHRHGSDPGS
Chain of Cytochrome P450 2C9 (Homo sapiens) (P11712 whole entry, looked up): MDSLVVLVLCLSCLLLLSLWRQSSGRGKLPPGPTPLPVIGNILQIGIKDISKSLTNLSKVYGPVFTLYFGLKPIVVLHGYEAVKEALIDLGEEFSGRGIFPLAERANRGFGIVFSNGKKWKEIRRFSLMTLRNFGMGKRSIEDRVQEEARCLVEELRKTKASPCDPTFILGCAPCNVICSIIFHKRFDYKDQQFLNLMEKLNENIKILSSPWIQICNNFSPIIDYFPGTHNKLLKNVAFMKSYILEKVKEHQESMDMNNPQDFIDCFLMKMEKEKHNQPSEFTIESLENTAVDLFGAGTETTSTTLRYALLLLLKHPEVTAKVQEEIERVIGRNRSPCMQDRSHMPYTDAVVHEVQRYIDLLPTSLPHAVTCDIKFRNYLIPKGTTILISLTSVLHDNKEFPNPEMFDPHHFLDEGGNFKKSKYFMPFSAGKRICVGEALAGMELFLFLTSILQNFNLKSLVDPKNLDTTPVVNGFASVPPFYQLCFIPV
Chain of Cytochrome P450 2D6 (Homo sapiens) (P10635 whole entry, looked up): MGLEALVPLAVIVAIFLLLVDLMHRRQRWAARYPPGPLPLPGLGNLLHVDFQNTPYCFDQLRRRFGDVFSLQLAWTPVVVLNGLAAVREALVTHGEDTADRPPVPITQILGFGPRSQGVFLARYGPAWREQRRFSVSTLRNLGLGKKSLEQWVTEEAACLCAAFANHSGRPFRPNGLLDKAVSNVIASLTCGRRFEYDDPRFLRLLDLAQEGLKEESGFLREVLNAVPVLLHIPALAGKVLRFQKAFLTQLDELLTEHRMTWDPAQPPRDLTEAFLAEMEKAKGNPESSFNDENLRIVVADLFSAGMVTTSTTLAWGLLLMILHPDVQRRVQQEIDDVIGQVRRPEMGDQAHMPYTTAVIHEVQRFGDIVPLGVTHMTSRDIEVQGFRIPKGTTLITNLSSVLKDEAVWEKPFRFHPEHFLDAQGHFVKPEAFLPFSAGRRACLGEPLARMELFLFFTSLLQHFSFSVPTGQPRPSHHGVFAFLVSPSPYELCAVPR
Chain of Cytochrome P450 1A2 (Homo sapiens) (P05177 whole entry, looked up): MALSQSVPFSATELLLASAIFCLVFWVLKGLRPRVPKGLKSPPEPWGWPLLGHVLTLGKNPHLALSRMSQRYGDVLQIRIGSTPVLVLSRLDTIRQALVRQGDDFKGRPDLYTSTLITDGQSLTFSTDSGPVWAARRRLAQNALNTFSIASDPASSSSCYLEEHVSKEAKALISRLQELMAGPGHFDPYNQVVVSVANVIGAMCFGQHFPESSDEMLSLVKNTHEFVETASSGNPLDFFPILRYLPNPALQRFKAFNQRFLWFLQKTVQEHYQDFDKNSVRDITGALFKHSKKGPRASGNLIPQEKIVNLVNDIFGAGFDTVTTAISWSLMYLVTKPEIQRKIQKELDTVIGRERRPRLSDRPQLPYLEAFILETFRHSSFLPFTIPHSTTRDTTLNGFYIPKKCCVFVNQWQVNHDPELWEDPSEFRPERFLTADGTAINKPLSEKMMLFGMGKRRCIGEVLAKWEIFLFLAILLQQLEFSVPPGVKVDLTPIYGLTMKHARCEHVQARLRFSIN

NS(=O)(=O)c1cc2c(cc1Cl)NC(CC1CCCC1)NS2(=O)=O (stereo unspecified)
inactive: outcome [1] | Potency [2] | Potency [3] | Potency [4] | Potency [5] | Potency [6]

NS(=O)(=O)c1cc2c(cc1Cl)NC(C(Cl)Cl)NS2(=O)=O (stereo unspecified)
inactive: outcome [1] | Potency [2] | Potency [3] | Potency [5] | Potency [7] | Potency [6] | Potency [8]

CNCc1ccccc1
inactive: outcome [1] | Potency [2] | Potency [3] | Potency [7] | Potency [6] | Potency [8]

O=C(CN1CCN(Cc2ccc3c(c2)OCO3)CC1)N1c2ccccc2Sc2ccccc21
active: Potency [3] 0.55 µM | Potency [4] 34.7 µM | Potency [5] 15.5 µM | Potency [6] 4.77 µM
inactive: outcome [1] | Potency [7]

Nc1ccc(S(=O)(=O)Nc2ccccn2)cc1
inactive: outcome [1] | Potency [2] | Potency [3] | Potency [4] | Potency [5] | Potency [7] | Potency [6]

O=c1[nH]c(=O)c2[nH]c(=O)[nH]c2[nH]1
inactive: outcome [1] | Potency [2] | activity change, negative = inhibition [3] -9.18% [at 10.5 µM] | activity change, negative = inhibition [4] -2.11% [at 10.5 µM] | activity change, negative = inhibition [5] 10.1% [at 10.5 µM] | activity change, negative = inhibition [7] -28.5% [at 10.5 µM] | activity change, negative = inhibition [6] -12.8% [at 6.97 µM] | activity change, negative = inhibition [8] 20% [at 10.5 µM]

NS(=O)(=O)c1ccc(Cl)c(S(N)(=O)=O)c1
inactive: outcome [1] | Potency [2] | Potency [5] | Potency [7] | Potency [6] | Potency [8]

Cc1ccc(S(=O)(=O)NC(=O)NC2CCCCCCC2)cc1
active: Potency [5] 11 µM
inactive: outcome [1] | Potency [3] | Potency [7] | Potency [6] | Potency [8]

O=C(Nc1cccc(C2=NCCN2)c1)Nc1cccc(C2=NCCN2)c1
active: Potency [3] 16.9 µM
inactive: outcome [1] | Potency [2] | activity change, negative = inhibition [4] -6.53% [at 23.6 µM] | activity change, negative = inhibition [5] 0.456% [at 23.6 µM] | activity change, negative = inhibition [7] 12% [at 23.6 µM] | activity change, negative = inhibition [6] 4.21% [at 15.8 µM] | activity change, negative = inhibition [8] 41.3% [at 23.6 µM]

Nc1ccc(/C=C/c2ccc(N)cc2S(=O)(=O)O)c(S(=O)(=O)O)c1
inactive: outcome [1] | Potency [2] | activity change, negative = inhibition [3] -0.348% [at 0.435 µM] | activity change, negative = inhibition [4] 14.7% [at 0.435 µM] | activity change, negative = inhibition [5] 3.26% [at 0.435 µM] | activity change, negative = inhibition [7] 12.7% [at 0.435 µM] | activity change, negative = inhibition [6] 0.168% [at 0.29 µM] | activity change, negative = inhibition [8] 15.4% [at 0.435 µM]

COCC(=O)Nc1c(I)c(C(=O)NCC(O)CO)c(I)c(C(=O)N(C)CC(O)CO)c1I (stereo unspecified)
inactive: outcome [1] | Potency [4] | Potency [5] | Potency [7] | Potency [6] | Potency [8]

NC(=O)NC(=O)Cc1ccccc1
inactive: outcome [1] | Potency [2] | Potency [3] | Potency [4] | Potency [5] | Potency [6] | Potency [8]

O=c1[nH]c(=O)c2ccccc2o1
inactive: outcome [1] | Potency [2] | Potency [3] | Potency [4] | Potency [5] | Potency [7] | Potency [6] | Potency [8]

COc1cc([N+](=O)[O-])ccc1N
inactive: Potency [3] | Potency [4] | Potency [5] | Potency [6]
active: Potency [7] 22.4 µM

O=C(O)/C=C/c1ccccc1
inactive: outcome [1] | Potency [2] | Potency [4] | Potency [5] | Potency [7] | Potency [6] | Potency [8]
active: Potency [3] 39.9 µM

COc1cc2c(Nc3ccc(Br)cc3F)ncnc2cc1OCC1CCN(C)CC1
inactive: outcome [1] | Potency [3] | Potency [4] | Potency [5] | Potency [6] | Potency [8]
active: Potency [2] 14.1 µM | Potency [7] 30.9 µM

COc1cc2c3cc1Oc1cc(ccc1O)C[C@@H]1c4c(cc(OC)c(O)c4Oc4ccc(cc4)C[C@@H]3N(C)CC2)CC[N+]1(C)C
inactive: outcome [1] | Potency [2] | Potency [3] | Potency [5] | Potency [7] | Potency [6] | Potency [8]

CCCCCC1Nc2cc(C(F)(F)F)c(S(N)(=O)=O)cc2S(=O)(=O)N1 (stereo unspecified)
active: Potency [3] 13.8 µM | Potency [5] 1.55 µM | Potency [6] 23.9 µM
inactive: Potency [4] | Potency [7]

CCC1Nc2cc(Cl)c(S(N)(=O)=O)cc2S(=O)(=O)N1 (stereo unspecified)
inactive: outcome [1] | Potency [2] | Potency [3] | Potency [4] | Potency [5] | Potency [7] | Potency [6] | Potency [8]

O=C(Oc1ccccc1C(=O)O)c1ccccc1O
inactive: outcome [1] | Potency [2] | Potency [3] | Potency [7] | Potency [6] | Potency [8]

CN[C@@H]1[C@H](O)[C@H](NC)[C@H]2O[C@@]3(O)C(=O)C[C@@H](C)O[C@H]3O[C@@H]2[C@H]1O
inactive: outcome [1] | Potency [2] | Potency [5] | Potency [6]

Cn1c(=O)c2c(ncn2CC2OCCO2)n(C)c1=O
inactive: outcome [1] | Potency [2] | Potency [3] | Potency [5] | Potency [6] | Potency [8]

F[Si-2](F)(F)(F)(F)F
inactive: outcome [1] | Potency [2] | Potency [3] | Potency [5] | Potency [7] | Potency [6] | Potency [8]

NC(=O)C1(N2CCCCC2)CCN(CCCC(=O)c2ccc(F)cc2)CC1
inactive: Potency [2] | Potency [5] | Potency [7] | Potency [8]
active: Potency [3] 4.9 µM

Cc1cccc(Nc2ccncc2S(=O)(=O)NC(=O)NC(C)C)c1
active: Potency [5] 13.8 µM
inactive: Potency [2] | Potency [3] | Potency [4] | Potency [7] | Potency [6]

COc1ccc(/C=N/NC(=O)c2ccncc2)cc1OC
inactive: outcome [1] | Potency [2] | Potency [6]
active: Potency [4] 34.7 µM | Potency [5] 17.4 µM

O=c1cc(O)c(Cl)c[nH]1
inactive: outcome [1] | Potency [2] | Potency [3] | Potency [4] | Potency [5] | Potency [7] | Potency [6] | Potency [8]

CCCCOC(=O)[C@@H](C)Oc1ccc(Oc2ccc(C(F)(F)F)cn2)cc1
active: Potency [4] 25.3 µM | Potency [5] 16 µM | Potency [7] 20.1 µM
inactive: Potency [3]
